Values joined by “and” are separate entries in the source; they are usually repeats but may differ in a detail not shown here. Identical values can stand only once. This is part of a sample that, as a whole, favours compounds with a hit. Of some 79,000 tested, about 15% had one in any assay. More than one record can exist for a structure, and the calls need not agree. Active and inactive are the calls of the source. Rule as the data show it: active = growth inhibition above about 70%; inactive = the rest.
How the values were obtained:
[1] = NCI Yeast Anticancer Drug Screen. Data for the rad50 strain (AID 155);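 also: 0% = growth of vehicle-only cultures of the same strain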; conditions: S. cerevisiae rad50 strain growth inhibition, stronger effect = higher value
Method in brief: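 Cells are treated with compound, grown, and their growth is then scored against vehicle-only cultures of the same repair-deficient yeast strain.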

[2] = NCI Yeast Anticancer Drug Screen. Data for the mec2-1 strain (AID 157); conditions: S. cerevisiae mec2-1 strain, stronger effect = higher value
Method in brief: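 Compounds were applied to mec2-1 yeast cells. Their growth was then compared with that of vehicle-treated cultures to give growth inhibition.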

[3] = NCI Yeast Anticancer Drug Screen. Data for the sgs1 mgt1 strain (AID 161);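 also: 0% = growth of cultures given vehicle only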; conditions: S. cerevisiae sgs1 mgt1 strain, stronger effect = higher value
Method in brief: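 Compounds are added to genetically altered yeast, and growth is compared with cultures given vehicle alone to give percent inhibition.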

[4] = NCI Yeast Anticancer Drug Screen. Data for the cln2 rad14 strain (AID 165);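 also: 0% = growth equal to vehicle treated cultures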; conditions: S. cerevisiae cln2 rad14 strain, stronger effect = higher value
Method in brief: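 Strain: cln2 rad14 yeast, altered in cell cycle control and DNA damage repair. Read-out: growth inhibition vs vehicle.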

[5] = NCI Yeast Anticancer Drug Screen. Data for the bub3 strain (AID 167); conditions: S. cerevisiae bub3 mutant strain, stronger effect = higher value
Method in brief: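 Part of a panel of yeast mutants defective in DNA damage repair or cell cycle regulation. Each strain is grown with compound, and inhibition is calculated relative to solvent-treated cultures.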

[6] = NCI Yeast Anticancer Drug Screen. Data for the mlh1 rad18 strain (AID 175); conditions: S. cerevisiae mlh1 rad18 strain growth inhibition, stronger effect = higher value
Method in brief: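 A repair-deficient yeast strain is exposed to test compound, and growth is scored relative to vehicle-treated controls.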

[7] = at 5.0 µM (retest, dose inferred, filed as 0.5)
[8] = at 50.0 µM (retest, dose inferred, filed as 5.0)

SMILES	growth inhibition [1, 7]	growth inhibition [1, 8]	growth inhibition ([1]; at 50.0 µM)	growth inhibition [2, 7]	growth inhibition [2, 8]	growth inhibition ([2]; at 50.0 µM)	growth inhibition [3, 7]	growth inhibition [3, 8]	growth inhibition ([3]; at 50.0 µM)	growth inhibition [4, 7]	growth inhibition [4, 8]	growth inhibition ([4]; at 50.0 µM)	growth inhibition [5, 7]	growth inhibition [5, 8]	growth inhibition ([5]; at 50.0 µM)	growth inhibition [6, 7]	growth inhibition [6, 8]	growth inhibition ([6]; at 50.0 µM)
O=C1NC(=O)C(C(c2ccnc3ccccc23)C2C(=O)NC(=O)NC2=O)C(=O)N1	-6% (inactive)	-6% (inactive)	30.1% (inactive)	0% (inactive)	-6% (inactive)	34% (inactive)	-5% (inactive)	-4% (inactive)	55.9% (inactive)	3% (inactive)	-7% (inactive)	62.6% (inactive)	-6% (inactive)	5% (inactive)	42.6% (inactive)	0% (inactive)	-5% (inactive)	35.8% (inactive)
CC(C)(C)C(Br)C(=O)NC(N)=O (centres undefined)	1% (inactive)	-6% (inactive)	-8% (inactive)	-4% (inactive)	3% (inactive)	-0.45% (inactive)	12% (inactive)	-7% (inactive)	-19.4% (inactive)	-6% (inactive)	2% (inactive)	82.2% (active)	-3% (inactive)	-3% (inactive)	-12% (inactive)	-2% (inactive)	-8% (inactive)	16.3% (inactive)
COc1cccc(C(Cc2ccc(N3C(N)=NC(N)=NC3(C)C)cc2)C(=O)Nc2ccc(S(=O)(=O)F)cc2)c1 (centres undefined)	8% (inactive)	96% (active)	99.5% (active)	-139% (inactive)	99% (active)	99.6% (active)	1% (inactive)	99% (active)	99.8% (active)	-1% (inactive)	92% (active)	96.7% (active)	1% (inactive)	98% (active)	95% (active)	6% (inactive)	99% (active)	99.4% (active)
CCCCCCNC(=O)CI	-3% (inactive)	88% (active)	42.7% (inactive)	-2% (inactive)	91% (active)	75.2% (active)	-5% (inactive)	87% (active)	16.7% (inactive)	-1% (inactive)	46% (inactive)	-17.4% (inactive)	5% (inactive)	84% (active)	59.2% (inactive)	-3% (inactive)	93% (active)	50.4% (inactive)
c1cc[c]([Sn]([c]2ccccc2)([c]2ccccc2)[c]2ccccc2)cc1	-2% (inactive)	-3% (inactive)	60.2% (inactive)	-3% (inactive)	1% (inactive)	53.4% (inactive)	0% (inactive)	-2% (inactive)	86.5% (active)	-1% (inactive)	-4% (inactive)	-20.4% (inactive)	2% (inactive)	2% (inactive)	46% (inactive)	1% (inactive)	-4% (inactive)	81.9% (active)
CN(C)CCN(C)P12(Oc3ccccc3O1)Oc1c(Cl)c(Cl)c(Cl)c(Cl)c1O2	-8% (inactive)	6% (inactive)	99% (active)	9% (inactive)	14% (inactive)	99.2% (active)	-10% (inactive)	9% (inactive)	99% (active)	-19% (inactive)	22% (inactive)	99.1% (active)	-10% (inactive)	12% (inactive)	99.1% (active)	0% (inactive)	16% (inactive)	97.6% (active)
CNC(=O)N1CN(c2ccccc2)C2(CCN(CCCC(=O)c3ccc(F)cc3)CC2)C1=O	-7% (inactive)	31% (inactive)	51.5% (inactive)	-14% (inactive)	23% (inactive)	37.9% (inactive)	-3% (inactive)	40% (inactive)	68.3% (inactive)	5% (inactive)	67% (inactive)	70.3% (active)	5% (inactive)	59% (inactive)	76% (active)	-20% (inactive)	39% (inactive)	68.3% (inactive)
CCCCN(CC)CC(C(C)=O)c1c(O)c2ccccc2oc1=O (centres undefined)	8% (inactive)	22% (inactive)	66.8% (inactive)	4% (inactive)	28% (inactive)	48.2% (inactive)	0% (inactive)	65% (inactive)	60.5% (inactive)	15% (inactive)	59% (inactive)	45.2% (inactive)	21% (inactive)	73% (active)	59% (inactive)	-13% (inactive)	34% (inactive)	42.9% (inactive)
CCCCCOC(=O)CCl	8% (inactive)	69% (inactive)	54.7% (inactive)	1% (inactive)	16% (inactive)	1.75% (inactive)	4% (inactive)	40% (inactive)	32.2% (inactive)	1% (inactive)	8% (inactive)	16.5% (inactive)	0% (inactive)	-5% (inactive)	-27.6% (inactive)	11% (inactive)	32% (inactive)	19.4% (inactive)
CC1=C2C(=O)[C@H]3[C@@H](CC=C4C[C@@H](O)CC[C@@]43C)[C@@H]2CC[C@]12O[C@@H]1C[C@H](C)CN[C@H]1[C@H]2C	8% (inactive) and 2% (inactive)	85% (active) and 81% (active)	90.5% (active) and 85.8% (active)	18% (inactive) and 3% (inactive)	96% (active) and 83% (active)	96.7% (active) and 90.8% (active)	11% (inactive) and 5% (inactive)	84% (active) and 91% (active)	97% (active) and 87% (active)	-27% (inactive) and -9% (inactive)	87% (active) and 60% (inactive)	84.2% (active) and 81% (active)	22% (inactive) and 17% (inactive)	91% (active) and 90% (active)	97.5% (active) and 88.5% (active)	10% (inactive) and 5% (inactive)	95% (active) and 89% (active)	90.7% (active) and 87.4% (active)
C=C1C(C)C2C(Cc3ccccc3)NC(=O)C23C(OC(C)=O)C=CC(C)(O)C(=O)C(C)C/C=C/C3C1O (centres undefined)	72% (active)	96% (active)	88.8% (active)	57% (inactive)	96% (active)	90.1% (active)	58% (inactive)	97% (active)	89.2% (active)	80% (active)	96% (active)	85.2% (active)	71% (active)	98% (active)	84% (active)	80% (active)	96% (active)	84.1% (active)
C=CCCCCCCCCC(=O)O (tested in a mixture with another compound)	-3% (inactive)	12% (inactive)	23.1% (inactive)	-3% (inactive)	8% (inactive)	63.3% (inactive)	-9% (inactive)	27% (inactive)	53% (inactive)	6% (inactive)	72% (active)	96.8% (active)	-7% (inactive)	7% (inactive)	40.4% (inactive)	-7% (inactive)	48% (inactive)	83% (active)
O=c1oc2ccccc2c(O)c1C(C/C(CCN1CCCC1)=N\Nc1ccccc1)c1ccccc1 (centres undefined)	3% (inactive)	3% (inactive)	86.3% (active)	-2% (inactive)	-2% (inactive)	80.7% (active)	1% (inactive)	1% (inactive)	87.8% (active)	8% (inactive)	8% (inactive)	81.3% (active)	-13% (inactive)	-13% (inactive)	81.7% (active)	-6% (inactive)	-6% (inactive)	83.9% (active)
